Assay results as given in PubChem BioAssay AID2284352 (EPA ToxCast).
Records with an inconclusive call do not appear. Calls of active or inactive are those of the source. Rule for the calls: active = hit-call score of the fitted dose curve at least 0.9, where 1 is the maximum; inconclusive = response in the unintended direction; inactive = score below 0.9.

System: rainbow trout Peroxisome Proliferator-activated Receptor gamma (PPARg), gene 110528708
Test: ATG_rtPPARg_EcoTox2: Attagene TRANS-FACTORIAL EcoTox-2 HepG2 Assay for rainbow trout Peroxisome Proliferator-activated Receptor gamma (PPARg)
Description: ATG_EcoTox2 is a cell-based, multiplexed assay created by modifying the existing Attagene TRANS-FACTORIAL system to include a panel of nuclear receptors from some or all the following species: human (Homo sapiens), african clawed frog (Xenopus laevis), rainbow trout (Oncorhynchus mykiss), japanese medaka (Oryzias latipes), and zebrafish (Danio rerio). The ECOTOX2-FACTORIAL format uses HepG2, a human liver cell line, with measurements taken at 24 hours after chemical dosing in a 24-well plate. ATG_rtPPARg_EcoTox2 is one of 29 assay components calculated in the ATG_EcoTox2 assay. It is designed to make measurements of mRNA induction, a form of inducible reporter, as detected with fluorescence intensity signals by Reverse transcription polymerase chain reaction (RT-PCR) and Capillary electrophoresis technology.The assay endpoint ATG_rtPPARg_EcoTox2 was analyzed in the positive analysis fitting direction relative to DMSO as the negative control and baseline of activity. Using a type of inducible reporter, measures of mRNA for gain-of-signal activity can be used to understand the reporter gene at the transcription factor-level as they relate to the gene PPARg. Furthermore, this assay endpoint can be referred to as a primary readout, because this assay has produced multiple assay endpoints where this one serves a reporter gene function. […]
Human liver HepG2 cells are transiently transfected with multiple reporter transcription units (MRTUs) in 6-well plates using FuGene 6 reagent (Roche; 3 ml FuGene/1 mg DNA). […] A major difference between the CIS and TRANS system is that in CIS activities of endogenous TFs are measured, whereas the TRANS assay evaluates changes in activities of exogenous, chimeric NR-Gal4 proteins. […] The fragments were purified using Qiaquick PCR columns (Qiagen), analyzed on an ABI 3130xL genetic analyzer (Applied Biosystems) with peak positions identified by using a set of X-rhodamine (ROX)-labeled MapMarker1000 molecular weight standards (BioVentures). […]

| Compound | outcome |
| --- | --- |
| O=C(O)C(F)(F)C(F)(F)C(F)(F)C(F)(F)C(F)(F)C(F)(F)C(F)(F)F | inactive |
| O=S(=O)(O)C(F)(F)C(F)(F)C(F)(F)C(F)(F)C(F)(F)C(F)(F)F | inactive |
| CCCCOCN(C(=O)CCl)c1c(CC)cccc1CC | inactive |
